For assay [1], the target named is Glutathione peroxidase 1 (Homo sapiens) (UniProt P07203). Nature of the assay: Primary qHTS Assay for Inhibitors of Recombinant Selenoprotein Glutathione Peroxidase 1 (GPX1) (AID 1845191). Further: nearly all actives have a fitted effect of over 65% in size. On activity, negative = inhibition: on the % scale 0 is the no-effect control and ±100 the full control effect. Summed up:
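GR-coupled assay: compounds preincubated 30 min at room temperature with GPX1, then reaction started with CHP; final 10 nM GPX1, 1 mM GSH, 0.5 mM CHP, 0.5 mM NADPH, 100 nM GR, 0.01% BSA, pH 7.5 Tris buffer. NADPH fluorescence (340/450 nm) read at 0 and 15 min.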
(In qHTS, concentration-response curves come from the screen itself.)

The target in assay [2] is Phospholipid hydroperoxide glutathione peroxidase GPX4 (Homo sapiens) (UniProt P36969). Kind of assay: Primary qHTS Assay for Inhibitors of Recombinant Selenoprotein Glutathione Peroxidase 4 (GPX4) (AID 1845192). Further: nearly all actives have a fitted effect of over 65% in size. On activity change, negative = inhibition: series mostly up to about 50 µM; on the % scale 0 is the no-effect control and ±100 the full control effect. The gist of the method:
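GR-coupled assay: recombinant GPX4 preincubated 30 min with compound at room temperature; final 200 nM GPX4, 1 mM GSH, 0.5 mM cumene hydroperoxide, 0.5 mM NADPH, 100 nM GR, 0.01% BSA, pH 7.5 Tris. NADPH fluorescence (340/450 nm) read at 0 and 15 min.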

Assay [3] has as its target Luciferin 4-monooxygenase (Photinus pyralis) (UniProt P08659). Kind of assay: Primary firefly luciferase (FLuc) qHTS assay for identification of artifact compounds. (AID 1845220). Further: nearly all actives have a fitted effect of over 60% in size. Further: potency means the concentration at half of the fitted maximal effect.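 On activity change, negative = inhibition: series mostly up to about 54 µM; plate controls were DMSO vehicle for no effect and no enzyme for full effect.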 Summed up:
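Titrated compounds were incubated 15 min at RT, protected from light, with luciferin and ATP at 10 uM; reaction started with 10 nM FLuc, luminescence imaged at 5 min, and concentration-response fitted by Hill equation.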

A short description of assay [4]: Primary fluorescence-based thiol-reactive (MSTI) qHTS assay for identification of artifact compounds. (AID 1845221). Further: nearly all actives have a fitted effect of over 65% in size. Further: potency means the concentration at half of the fitted maximal effect.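 On activity change, negative = thiol reactive: series mostly up to about 54 µM; thiol-reactive compounds lower the probe fluorescence signal.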 The gist of the method: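 MSTI probe at 4 uM final in 2% DMSO/PBS pH 7.4; compounds, 1 h at room temperature in dark. Fluorescence Ex/Em 525/598 nm, normalised to Acetyl-MSTI and MSTI, fitted to 4-parameter Hill.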
In assay [5] the test system is Nanoluciferase (engineered Oplophorus gracilirostris luciferase). Kind of assay: Primary Nanoluciferase (NLuc) qHTS assay for identification of artifact compounds. (AID 1845222).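 Further: NLuc secreted into diluted conditioned medium of S16 cells; series mostly up to about 54 µM; 0% = DMSO and -100% = no enzyme.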 The gist of the method:
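qHTS format, against NLuc in S16 cell-conditioned medium. Nano-Glo substrate 1:100 was added after 15 min at room temperature. Luminescence was taken after a further 5 min.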

Assay [6] is described as follows: Primary redox qHTS assay for identification of artifact compounds. (AID 1845223).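 Further: 0% = DMSO and 100% = reference compound.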 Summed up: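 Amplex Red (25 uM) and HRP (250 mU/mL) in HBSS, with compounds for 15 min, then 250 uM DTT for 30 min, room temperature, dark. Fluorescence 525/598 nm read; normalized to DMSO and 10 uM DA3003; Hill fit.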

SMILES strings stand for the structures. Values without a mark were called inactive. Records with an inconclusive call do not appear. Activity calls are given as the source filed them. The call rests on the fitted dose curve; in most records, active means well fitted curve in the direction sought with a large enough effect; inconclusive means small, poorly fitted or top-dose-only effect, or another doubt; inactive means no such curve, though single readings can be large; an effect the other way counts as inactive or inconclusive.

Glutathione peroxidase 1 (Homo sapiens), sequence (P07203 whole entry, looked up): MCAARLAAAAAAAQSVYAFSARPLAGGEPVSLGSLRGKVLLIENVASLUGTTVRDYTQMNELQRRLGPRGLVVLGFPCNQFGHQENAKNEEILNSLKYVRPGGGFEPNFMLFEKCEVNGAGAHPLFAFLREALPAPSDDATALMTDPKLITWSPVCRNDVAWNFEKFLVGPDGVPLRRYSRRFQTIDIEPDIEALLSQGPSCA
Phospholipid hydroperoxide glutathione peroxidase GPX4 (Homo sapiens), sequence (P36969 whole entry, looked up): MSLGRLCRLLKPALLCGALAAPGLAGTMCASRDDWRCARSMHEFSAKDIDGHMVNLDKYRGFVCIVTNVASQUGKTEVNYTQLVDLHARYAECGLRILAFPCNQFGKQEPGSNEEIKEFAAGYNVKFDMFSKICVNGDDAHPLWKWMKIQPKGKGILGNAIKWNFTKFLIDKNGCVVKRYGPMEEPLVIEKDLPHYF

With `CN1C2CCC1CC(OC(=O)[C@H](CO)c1ccccc1)C2` (stereo not given in full), the Potency entry in assay [1], in assay [2], in assay [3], in assay [4], in assay [5] and in assay [6] was “inactive” throughout.
For `Fc1ccc2nc(CCC#Cc3ccccn3)cn2c1`, the Potency result in assay [1], in assay [2], in assay [3], in assay [4], in assay [5] and in assay [6] was “inactive” each time.
As for `CC(=O)O[C@@H]1[C@H](O)[C@@H](O[C@@H]2O[C@@H](C)[C@H](O[C@@H]3OC[C@@H](O)[C@H](O[C@@H]4OC[C@@H](O)[C@H](O)[C@H]4O)[C@H]3O)[C@@H](O[C@@H]3O[C@H](CO)[C@@H](O)[C@H](O)[C@H]3O)[C@H]2O)[C@H](OC(=O)[C@]23CCC(C)(C)C[C@H]2C2=CCC4[C@@]5(C)CC[C@H](O[C@@H]6O[C@H](C(=O)O)[C@@H](O)[C@H](O[C@@H]7OC[C@@H](O)[C@H](O)[C@H]7O)[C@H]6O[C@@H]6O[C@H](CO)[C@H](O)[C@H](O)[C@H]6O)[C@@](C)(C=O)C5CC[C@@]4(C)[C@]2(C)CC3)O[C@@H]1C` (stereo not given in full), the activity, negative = inhibition in assay [1] was -4.56% [at 9.52 µM]; in assay [5] it was 0% [at 6.45 µM]. Further, the activity change, negative = inhibition in assay [2] is 2.64% [at 9.73 µM]; in assay [3], 3.61% [at 6.45 µM]. Besides, the activity change, negative = thiol reactive in assay [4] was 306% [at 6.41 µM]. Besides, the redox activity (% of DA3003) in assay [6] was -0.0347% [at 6.41 µM].
In the case of `CS(=O)(=O)c1ccc([C@H](CC2CCCC2)C(=O)Nc2nccs2)cc1`, the Potency entry in assay [1], in assay [2], in assay [3], in assay [4], in assay [5] and in assay [6] was “inactive” throughout.
As for `C=C1C(=O)OC2C1C(O)CC1(C)C(O)CCC(C=O)C21` (stereo not given), the Potency result in assay [1], in assay [2], in assay [3], in assay [4], in assay [5] and in assay [6] was “inactive” throughout.
With `COc1c2cc(c(O)c1OC)-c1cc(ccc1O)CCC(O)CCCC2` (stereo not given), the Potency result in assay [1], in assay [2], in assay [3], in assay [4], in assay [5] and in assay [6] was “inactive” in each case.
`NC(=O)c1cccc(-c2cc(OC(=O)NC3CCCCC3)ccc2O)c1`: the Potency result in assay [1], in assay [2], in assay [3], in assay [4], in assay [5] and in assay [6] was “inactive” in each case.
For the compound `CC(=O)O[C@@H](CO[C@@H]1O[C@H](CO)[C@H](O)[C@H](O)[C@H]1O)[C@]1(C)C=C2CC[C@@H]3C(C)(C)[C@@H](O)CC[C@@]3(C)[C@@H]2CC1`, the Potency entry in assay [1], in assay [2], in assay [3], in assay [4], in assay [5] and in assay [6] was “inactive” in each case.
Consider `COC1/C=C/C(C)(O)C(SCC(N)C(=O)O)CC(=O)OC(C)C(C)CC/C=C/1C` (stereo not given), for which the Potency result in assay [1], in assay [2], in assay [3], in assay [4], in assay [5] and in assay [6] was “inactive” in each case.
For `C=C1C(=O)OC2CC(C)=C(C(C)CCCO)C(O)C12` (stereo not given), the Potency result in assay [1], in assay [2], in assay [3], in assay [5] and in assay [6] was “inactive” in each case. Further, the Potency in assay [4] was 5.97 µM (active).
As to `C/C1=C\CCC2=C[C@@H](OC2=O)c2c(C)coc2C1`, the Potency result in assay [1], in assay [2], in assay [3], in assay [5] and in assay [6] was “inactive” in each case. Further, the Potency in assay [4] was 11.9 µM (active).
For the compound `O=C(NCC(O)CO)c1ccncc1Nc1ccc(I)cc1F` (stereo not given), the Potency result in assay [1], in assay [2], in assay [3], in assay [4], in assay [5] and in assay [6] was “inactive” in each case.
Regarding `CC(C)(C)CCN1C[C@@H]2C(CNC(=O)c3cc(Cl)cc(Cl)c3)[C@@H]2C1` (stereo not given in full), the Potency result in assay [1], in assay [2], in assay [3], in assay [4], in assay [5] and in assay [6] was “inactive” throughout.
`Cc1cccc(C)c1OCc1cc(C(=O)N2CCC(c3ccncc3)CC2)no1`: the Potency entry in assay [1], in assay [2], in assay [3], in assay [4], in assay [5] and in assay [6] was “inactive” in each case.
Regarding `CC(C)=CCCC1(C)C=Cc2c(c(C)cc3c2[nH]c2ccccc23)O1` (stereo not given), the Potency entry in assay [1], in assay [2], in assay [3], in assay [5] and in assay [6] was “inactive” in each case. In addition, in assay [4], the Potency is 2.93 µM (active).
On to `CC(C)(C)NS(=O)(=O)c1cncc(-c2cc(F)c3nc(N)nn3c2)c1`, for which the Potency result in assay [1], in assay [2], in assay [3], in assay [4], in assay [5] and in assay [6] was “inactive” each time.
On to `C=C1CC[C@H]2[C@@](C)(CCC(O)[C@@]2(C)CO)[C@@H]1CCC1=CCOC1=O` (stereo not given in full), for which the Potency result in assay [1], in assay [2], in assay [3], in assay [4], in assay [5] and in assay [6] was “inactive” in each case.
As to `C[C@H](C(=O)NC1CCCC1)N(C(=O)Cn1nnc(-c2ccc3c(c2)OCO3)n1)C1CCCCC1`, the Potency entry in assay [1], in assay [2], in assay [3], in assay [4], in assay [5] and in assay [6] was “inactive” throughout.
Regarding `CC(C)(C)NC(=O)[C@@H](c1cccnc1)N(C(=O)c1ccco1)c1ccc(C(C)(C)C)cc1`, the Potency entry in assay [1], in assay [2], in assay [3], in assay [4] and in assay [6] was “inactive” each time.
As to `O=C1C=CC(O)(/C=C/C(=O)OC[C@H]2O[C@@H](Oc3ccc(O)cc3)[C@H](O)[C@@H](O)[C@@H]2O)C=C1`, the Potency entry in assay [1], in assay [2], in assay [3], in assay [5] and in assay [6] was “inactive” each time.
Take `CC(C)CNCc1ccc(-c2ccccc2S(=O)(=O)N2CCCC2)cc1`: the Potency result in assay [1], in assay [2], in assay [3], in assay [4], in assay [5] and in assay [6] was “inactive” each time.
Turning to `CC(=O)c1cc(C(=O)N[C@@H](C)Cn2ccc(-c3ccc(C#N)c(Cl)c3)n2)[nH]n1`, the Potency result in assay [1], in assay [2], in assay [3], in assay [4], in assay [5] and in assay [6] was “inactive” in each case.
On to `C=CC1C(OC2OC(CO)C(O)C(O)C2O)OC=C(C(=O)OC)C1CC(=O)OCC1C(C)C(O)CC1C(CO)COC(=O)CC1C(C(=O)O)=COC(OC2OC(CO)C(O)C(O)C2O)/C1=C\C` (stereo not given), for which the Potency entry in assay [1] and in assay [2] was “inactive” throughout. Also, the activity change, negative = inhibition in assay [3] is -4.67% [at 11.6 µM]. Also, the activity change, negative = thiol reactive in assay [4] is 7.86% [at 11.5 µM]. Also, in assay [5], the activity, negative = inhibition was -0.732% [at 11.6 µM]. For the same compound, the redox activity (% of DA3003) in assay [6] is 14.1% [at 11.5 µM].
As for `COc1cc2ncnc(Nc3ccc(O)cc3)c2cc1OC`, the Potency result in assay [1], in assay [2], in assay [3], in assay [5] and in assay [6] was “inactive” throughout.
`C=CC(=O)Nc1cc(Nc2ncc(Cl)c(-c3c[nH]c4ccccc34)n2)c(OC)cc1N(C)CCN(C)C`: the Potency result in assay [1], in assay [2], in assay [3] and in assay [5] was “inactive” each time.
In the case of `N#CC(c1ccnc(OCc2ccc(CN3CCOCC3)cc2)n1)c1nc2ccccc2s1` (stereo not given), the Potency entry in assay [1], in assay [2], in assay [5] and in assay [6] was “inactive” throughout. The Potency in assay [3] was 0.426 µM (active).

The record behind these values is PubChem BioAssay (NCATS).
